Results reported in PubChem BioAssay (Tox21).
Records with an inconclusive call do not appear. Activity calls are given as the source filed them. Unless noted, calls follow the shape of the full dose curve.

Key:
[1] = target: Estrogen receptor (Homo sapiens) (UniProt P03372); assay: qHTS assay to identify small molecule agonists of the estrogen receptor alpha (ER-alpha) signaling pathway in the presence of an antagonist (AID 1259383); also: top concentration of the series differs between compounds; nearly all actives have a fitted effect of over 15% in size
Outline: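 VM7Luc4E2 cells (endogenous full-length ER-alpha, 4×ERE-luciferase) were precultured 5 days in phenol red-free medium with 10% charcoal-stripped FBS, given 10.0nM ICI-182,780 (final), then treated with compounds at 15 concentrations for 22hr at 37C; luminescence read with ONE-Glo.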

[2] = qHTS assay to identify small molecule agonists of the estrogen receptor alpha (ER-alpha) signaling pathway in the presence of an antagonist - cell viability counter screen (AID 1259386; active = well fitted curve in the direction sought with a large enough effect in the repeat runs; an effect the other way counts as inactive or inconclusive;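 also: series mostly up to about 92 µM; cells exposed to compounds for 22 h at 37 °C before the viability read; nearly all actives have a fitted effect of over 30% in size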)
Outline: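 VM7Luc4E2 cells (endogenous full-length ER-alpha, 4×ERE-luciferase) were held 5 days in phenol red-free medium with 10% charcoal-stripped FBS, plated, then given 10.0nM ICI-182,780 and compounds at 15 concentrations for 22hr at 37C; viability read by CellTiter-Fluor fluorescence.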

[3] = target: Progesterone receptor (Homo sapiens) (UniProt P06401); assay: qHTS assay to identify small molecule agonists of the progesterone receptor (PR) signaling pathway (AID 1346784); also: nearly all actives have a fitted effect of over 30% in size
Outline: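 Agonist mode, quantitative HTS format in a HEK 293T line expressing a UAS-controlled beta-lactamase reporter; 16 hr compound exposure at 37C in 2% charcoal-stripped FBS, then LiveBLAzer B/G FRET fluorescence.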

[4] = target: Progesterone receptor (Homo sapiens) (UniProt P06401); assay: qHTS assay to identify small molecule antagonists of the progesterone receptor (PR) signaling pathway (AID 1346795; active = well fitted inhibition curve with a large enough effect in the signal ratio in the repeat runs, not every such curve was filed as active; the % refers to the signal ratio; also: potency is read from the fitted curve at half-maximal effect)
Outline: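 HEK293T PR-UAS-bla reporter cells in charcoal-stripped serum (2%) received compound after a 6 hr settling period, followed by R5020 agonist at 1 nM final; 16 hr incubation preceded the FRET substrate step and fluorescence measurement.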

[5] = qHTS assay to identify small molecule antagonists of the progesterone receptor (PR) signaling pathway - cell viability counter screen (AID 1346798; active = well fitted curve in the direction sought with a large enough effect in the repeat runs; an effect the other way counts as inactive or inconclusive; also: series mostly up to about 92 µM; nearly all actives have a fitted effect of over 50% in size)
Outline: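 Same-well multiplex: after 16 hr at 37C with compound and R5020 stimulation, HEK293T cells carrying a UAS-bla reporter received LiveBLAzer substrate (2 hr RT), then CellTiter-Glo (30 min RT) for luminescent viability.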

[6] = qHTS assay to identify small molecule agonists of the progesterone receptor (PR) signaling pathway - cell viability counter screen (AID 1346799); also: nearly all actives have a fitted effect of over 45% in size
Outline: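 Counter screen for cytotoxicity: compound-treated PR-UAS-bla HEK293T cells (16 hr, 37C, 5% CO2) were assayed with CellTiter-Glo, luminescence measured after 30 min at room temperature.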

[7] = qHTS assay to identify small molecule antagonists of the TGF-beta/Smad signaling pathway - cell viability counter screen (AID 1346824; active = well fitted curve in the direction sought with a large enough effect in the repeat runs; an effect the other way counts as inactive or inconclusive; also: nearly all actives have a fitted effect of over 50% in size)
Outline: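 SBE-bla HEK 293T cells, incubated overnight, then compound plus 0.25 ng/mL TGF-beta1 (stock added) for 5 hr at 37 C. Viability was read in the same wells by CellTiter-Glo luminescence after 30 min at room temperature.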

[8] = qHTS assay to identify small molecule agonists of the TGF-beta/Smad signaling pathway - cell viability counter screen (AID 1346829; active = well fitted curve in the direction sought with a large enough effect in the repeat runs; an effect the other way counts as inactive or inconclusive; also: top concentration of the series differs between compounds; nearly all actives have a fitted effect of over 45% in size)
Outline: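 HEK 293T SBE-bla line, 5 hr compound exposure at 37 C, multiplexed CellTiter-Glo viability read by luminescence.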

[9] = qHTS assay to identify small molecule agonists or antagonists of the thyroid stimulating hormone receptor (TSHR) signaling pathway - wild type cell line counter screen (AID 1259384)
Outline: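 Wild-type Hek293 cells, 800/well, 18 h at 37C, then compound with Ro20-1724 for 30 min RT. cAMP by HTRF (cAMP-d2/anti-cAMP cryptate), 1 h RT, fluorescence read. 15 concentrations, triplicates.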

[10] = target: Thyrotropin receptor (Homo sapiens) (UniProt P16473); assay: qHTS assay to identify small molecule antagonists of the thyroid stimulating hormone receptor (TSHR) signaling pathway (AID 1259385); also: nearly all actives have a fitted effect of over 20% in size
Outline: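 TSHR-HEK293 cells (800/well) plated 18 h, then compounds with Ro20-1724 and TSH at 1.5 ng/mL final, 30 min at room temperature. cAMP quantified by HTRF (cAMP-d2/anti-cAMP-cryptate, 1 h); 15 concentrations in triplicate.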

Measured: Potency

Sequence of Thyrotropin receptor (Homo sapiens) (P16473 whole entry, looked up): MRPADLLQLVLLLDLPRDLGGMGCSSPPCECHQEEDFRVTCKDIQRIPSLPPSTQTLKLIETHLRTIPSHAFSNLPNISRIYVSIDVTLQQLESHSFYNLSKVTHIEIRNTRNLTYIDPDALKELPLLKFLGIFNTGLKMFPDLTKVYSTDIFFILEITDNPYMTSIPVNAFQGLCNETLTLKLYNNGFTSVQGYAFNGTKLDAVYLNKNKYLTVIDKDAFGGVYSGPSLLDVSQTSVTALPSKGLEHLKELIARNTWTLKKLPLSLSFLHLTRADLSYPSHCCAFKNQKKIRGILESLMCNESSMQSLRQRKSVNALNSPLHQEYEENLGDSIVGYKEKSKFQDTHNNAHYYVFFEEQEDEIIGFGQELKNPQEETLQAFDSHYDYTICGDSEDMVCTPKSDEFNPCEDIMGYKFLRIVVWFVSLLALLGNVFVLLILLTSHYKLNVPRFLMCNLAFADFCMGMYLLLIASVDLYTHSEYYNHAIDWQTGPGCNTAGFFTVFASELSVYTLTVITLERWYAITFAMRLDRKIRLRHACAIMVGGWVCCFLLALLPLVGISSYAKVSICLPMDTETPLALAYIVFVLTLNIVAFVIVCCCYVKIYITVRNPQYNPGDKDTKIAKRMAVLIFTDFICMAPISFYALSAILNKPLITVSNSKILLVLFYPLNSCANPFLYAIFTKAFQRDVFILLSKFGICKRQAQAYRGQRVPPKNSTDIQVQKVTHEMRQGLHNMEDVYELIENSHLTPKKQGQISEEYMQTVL
Sequence of Estrogen receptor (Homo sapiens) (P03372 whole entry, looked up): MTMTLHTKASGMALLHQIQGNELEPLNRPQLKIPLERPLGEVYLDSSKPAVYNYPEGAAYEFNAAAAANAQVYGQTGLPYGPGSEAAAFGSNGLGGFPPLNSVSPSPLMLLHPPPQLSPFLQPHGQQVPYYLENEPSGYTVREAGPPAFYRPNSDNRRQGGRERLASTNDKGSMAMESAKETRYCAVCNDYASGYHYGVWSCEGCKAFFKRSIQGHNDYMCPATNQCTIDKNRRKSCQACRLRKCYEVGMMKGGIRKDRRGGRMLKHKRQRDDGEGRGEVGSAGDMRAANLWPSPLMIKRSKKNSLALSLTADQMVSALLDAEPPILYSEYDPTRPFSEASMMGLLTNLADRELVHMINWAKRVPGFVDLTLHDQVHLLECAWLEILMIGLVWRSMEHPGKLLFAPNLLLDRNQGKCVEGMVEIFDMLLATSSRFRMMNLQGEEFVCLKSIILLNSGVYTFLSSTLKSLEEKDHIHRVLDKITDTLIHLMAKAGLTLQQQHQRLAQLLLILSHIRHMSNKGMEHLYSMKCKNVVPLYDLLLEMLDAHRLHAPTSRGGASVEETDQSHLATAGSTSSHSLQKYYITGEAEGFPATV
Sequence of Progesterone receptor (Homo sapiens) (P06401 whole entry, looked up): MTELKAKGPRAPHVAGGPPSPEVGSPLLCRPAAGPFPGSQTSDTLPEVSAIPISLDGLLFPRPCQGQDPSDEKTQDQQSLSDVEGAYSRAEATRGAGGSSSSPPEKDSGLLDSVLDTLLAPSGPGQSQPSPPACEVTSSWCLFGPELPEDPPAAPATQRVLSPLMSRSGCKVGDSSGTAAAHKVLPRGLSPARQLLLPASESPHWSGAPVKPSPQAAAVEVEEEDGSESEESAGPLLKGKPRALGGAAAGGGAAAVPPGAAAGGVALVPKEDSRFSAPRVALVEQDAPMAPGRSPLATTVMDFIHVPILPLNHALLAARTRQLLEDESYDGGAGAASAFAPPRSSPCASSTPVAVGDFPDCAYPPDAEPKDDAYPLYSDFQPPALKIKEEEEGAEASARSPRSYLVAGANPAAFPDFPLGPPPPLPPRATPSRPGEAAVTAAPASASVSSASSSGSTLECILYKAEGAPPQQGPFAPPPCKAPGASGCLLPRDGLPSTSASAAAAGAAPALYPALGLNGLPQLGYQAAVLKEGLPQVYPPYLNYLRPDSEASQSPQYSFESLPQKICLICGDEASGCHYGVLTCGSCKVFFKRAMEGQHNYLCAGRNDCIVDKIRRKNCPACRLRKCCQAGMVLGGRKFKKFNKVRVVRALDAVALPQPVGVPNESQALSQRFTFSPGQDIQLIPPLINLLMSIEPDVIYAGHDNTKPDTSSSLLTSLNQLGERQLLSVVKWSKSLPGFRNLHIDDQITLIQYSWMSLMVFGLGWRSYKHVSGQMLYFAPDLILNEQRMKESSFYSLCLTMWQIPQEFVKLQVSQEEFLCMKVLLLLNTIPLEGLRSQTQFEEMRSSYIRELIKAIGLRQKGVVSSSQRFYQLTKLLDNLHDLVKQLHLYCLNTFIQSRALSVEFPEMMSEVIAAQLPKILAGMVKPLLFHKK

CC(C)(C)c1ccc(N)cc1
not listed: [9] | [10]
inactive: all other assays above

Cc1cc(=O)oc2cc(O[C@@H]3SC[C@@H](O)[C@H](O)[C@H]3O)ccc12
not listed: [2] | [4] | [7]
inactive: all other assays above

Cc1ccc(NC(N)=O)cc1
not listed: [10]
inactive: all other assays above

CCOC(=O)CC
not listed: [2]
inactive: all other assays above

c1coc(Cn2cccc2)c1
not listed: [2] | [4]
inactive: all other assays above

CN1C(CCl)Nc2cc(Cl)c(S(N)(=O)=O)cc2S1(=O)=O (centres undefined)
not listed: [3] | [9] | [10]
inactive: all other assays above

C[C@@H](CN1CC(=O)NC(=O)C1)N1CC(=O)NC(=O)C1
not listed: [9] | [10]
inactive: all other assays above

C/C=C/C(=O)CCCC
not listed: [2] | [3] | [6]
inactive: all other assays above

N[C@H]1C(O)O[C@H](CO)[C@@H](O)[C@@H]1O (some centres undefined)
not listed: [2] | [3] | [5]
inactive: all other assays above

CC(=O)SC[C@@H](C)C(=O)N1CCC[C@H]1C(=O)N[C@@H](Cc1ccccc1)C(=O)O
not listed: [10]
inactive: all other assays above

CCOC(=O)CN1CCCC1=O
not listed: [6] | [9] | [10]
inactive: all other assays above

O=C(O)COc1ccc2ccccc2c1
not listed: [6] | [9] | [10]
inactive: all other assays above

COC(=O)c1c(C)cc(O)c(C)c1O
active: [4] 19.3 µM
not listed: [6] | [9] | [10]
inactive: all other assays above

CO/N=C(\C(=O)O)c1csc(NC(=O)CCl)n1
not listed: [9] | [10]
inactive: all other assays above

CCCCCCCCCCCBr
inactive: [1] | [2] | [3] | [4] | [6] | [8]

COC(=O)c1ccc(NC(C)=O)cc1OC
not listed: [2]
inactive: all other assays above

C=CC(C)(CCC=C(C)C)OC(=O)C(C)C (centres undefined)
not listed: [2] | [5]
inactive: all other assays above

C=COCCCCO
not listed: [2] | [3] | [6]
inactive: all other assays above

CCCCCCC(O)CO (centres undefined)
not listed: [6] | [9] | [10]
inactive: all other assays above

NCC1CCC(C(=O)Oc2ccc(CCC(=O)O)cc2)CC1 (centres undefined)
not listed: [2] | [3]
inactive: all other assays above

CCCC(=O)CC
not listed: [2] | [4] | [6]
inactive: all other assays above

CN(C)c1ccncc1
not listed: [2] | [4] | [7]
inactive: all other assays above

Cc1cc(C)c(C)c(C)c1
not listed: [5] | [9] | [10]
inactive: all other assays above

CCCc1ccc(O)c(OC)c1
not listed: [1]
inactive: all other assays above

CC12CCCC=C1C(=O)OC2=O (centres undefined)
not listed: [1]
inactive: all other assays above

CCCCCC(CC)OC(=O)CCCOc1ccc(Cl)cc1Cl (centres undefined)
not listed: [1] | [7]
inactive: all other assays above

C=CCOC(=O)CCCCCCCC
inactive: [1] | [4] | [5] | [6] | [8]

CC(=O)OCC(=O)[C@@]1(O)CC[C@H]2[C@@H]3CCC4=CC(=O)C=C[C@]4(C)[C@H]3[C@@H](O)C[C@@]21C
inactive: [1] | [2] | [5] | [7] | [8]

C=C(C)C(=O)OCCCC
not listed: [1]
inactive: all other assays above

C=CCCCCCCCCOC(C)=O
not listed: [2] | [9] | [10]
inactive: all other assays above

CCCCCCCOC(C)=O
not listed: [1] | [5]
inactive: all other assays above
